Experimental data as given in PubChem BioAssay (EPA / NIEHS).
Active and inactive are the calls of the source. Rule for the calls: active = hit-call score of the fitted dose curve at least 0.9, where 1 is the maximum; inactive = score below 0.9.

Legend:
Conditions in all cases: mRNA level, 48 h; actives raise or lower the signal
CYP3A5 (gene 1577) = assay: LTEA_HepaRG_CYP3A5: Life Technologies and Expression Analysis (LTEA) Assay for CYP3A5 using HepaRG (AID 2283493)
Method in brief: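 HepaRG cells, plated 48 h then in serum-free induction medium, dosed in duplicate for 48 h with eight half-log concentrations up to 100 uM in 0.5% DMSO. Gene mRNA by Fluidigm TaqMan qRT-PCR, normalized to ACTB, GAPDH, POLR2A.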

[1] = read-out: Fatty Acid-Binding Protein 1 (FABP1), FABP1 (gene 2168); assay: LTEA_HepaRG_FABP1: Life Technologies and Expression Analysis (LTEA) Assay for Fatty Acid-Binding Protein 1 (FABP1) using HepaRG (AID 2283494)
Method in brief: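 Differentiated human HepaRG cells were exposed in duplicate for 48 h in serum-free induction medium to 8-point half-log concentration series topping at 100 uM in 0.5% DMSO. FABP1 mRNA measured by TaqMan qRT-PCR, normalized to ACTB/GAPDH/POLR2A; bidirectional fit versus DMSO.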

[2] = read-out: Glutathione S-Transferase (GSTA2), GSTA2 (gene 2939); assay: LTEA_HepaRG_GSTA2: Life Technologies and Expression Analysis (LTEA) Assay for Glutathione S-Transferase (GSTA2) using HepaRG (AID 2283497)
Method in brief: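 Human HepaRG cells, plated 48 h, then exposed in serum-free induction medium for 48 h to eight half-log concentrations up to 100 uM in 0.5% DMSO, duplicate. GSTA2 mRNA by qRT-PCR, normalized to ACTB/GAPDH/POLR2A; bidirectional fit versus DMSO.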

[3] = read-out: Glutamate-cysteine ligase catalytic (GCLC), GCLC (gene 2729); assay: LTEA_HepaRG_GCLC: Life Technologies and Expression Analysis (LTEA) Assay for Glutamate-cysteine ligase catalytic (GCLC) using HepaRG (AID 2283498)
Method in brief: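 Differentiated human HepaRG cells, plated 48 h then switched to serum-free induction medium, were exposed in duplicate for 48 h to 8 half-log concentrations topping at 100 uM in 0.5% DMSO. GCLC mRNA was quantified by qRT-PCR against ACTB, GAPDH and POLR2A.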

[4] = read-out: growth arrest and DNA damage 45 (GADD45G), GADD45G (gene 10912); assay: LTEA_HepaRG_GADD45G: Life Technologies and Expression Analysis (LTEA) Assay for growth arrest and DNA damage 45 (GADD45G) using HepaRG (AID 2283499)
Method in brief: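 HepaRG, 48 h exposure, top 100 uM, half-log 8-point series, 0.5% DMSO vehicle, duplicates. Readout: GADD45G transcript by qRT-PCR (Fluidigm array), housekeeping-normalised (ACTB/GAPDH/POLR2A). Bidirectional curve fit vs DMSO baseline.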

[5] = read-out: Glutamate-cysteine ligase regulatory (GCLM), GCLM (gene 2730); assay: LTEA_HepaRG_GCLM: Life Technologies and Expression Analysis (LTEA) Assay for Glutamate-cysteine ligase regulatory (GCLM) using HepaRG (AID 2283500)
Method in brief: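 Differentiated HepaRG cells exposed 48 h in serum-free induction medium to eight half-log concentrations up to 100 uM (0.5% DMSO). GCLM mRNA by TaqMan qRT-PCR, normalized to ACTB, GAPDH and POLR2A; bidirectional fit versus DMSO.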

[6] = read-out: Glutathione S-transferase M3 (GSTM3), GSTM3 (gene 2947); assay: LTEA_HepaRG_GSTM3: Life Technologies and Expression Analysis (LTEA) Assay for Glutathione S-transferase M3 (GSTM3) using HepaRG (AID 2283501)
Method in brief: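 qRT-PCR read-out of GSTM3 transcript, normalized to three housekeeping genes, from human HepaRG cells after 48 h chemical exposure. Eight-point half-log series, top 100 uM, 0.5% DMSO vehicle; gain or loss fitted relative to DMSO baseline.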

[7] = read-out: Heat shock 70 kDa protein 1 (HSPA1A), gene 3303; assay: LTEA_HepaRG_HSPA1A: Life Technologies and Expression Analysis (LTEA) Assay for Heat shock 70 kDa protein 1 (HSPA1A) using HepaRG (AID 2283502)
Method in brief: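 Human HepaRG cells in serum-free induction medium were exposed in duplicate for 48 h to 8 half-log concentrations, highest 100 uM, in 0.5% DMSO. HSPA1A mRNA read by TaqMan qRT-PCR, normalized to ACTB, GAPDH, POLR2A, fitted bidirectionally against DMSO.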

[8] = read-out: Hypoxia-inducible factor 1-alpha (Homo sapiens) (UniProt Q16665); assay: LTEA_HepaRG_HIF1A: Life Technologies and Expression Analysis (LTEA) Assay for Hypoxia-inducible factor 1 (HIF1A) Trancription factor using HepaRG (AID 2283503)
Method in brief: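 Differentiated HepaRG cells in serum-free induction medium exposed 48 h, in duplicate, to 8-point half-log series from 100 uM in 0.5% DMSO. HIF1A mRNA measured by TaqMan qRT-PCR, normalized to ACTB/GAPDH/POLR2A, fitted bidirectionally versus DMSO.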

[9] = read-out: 3-Hydroxy-3-Methylglutaryl-CoA Synthase 2 (HMGCS2), HMGCS2 (gene 3158); assay: LTEA_HepaRG_HMGCS2: Life Technologies and Expression Analysis (LTEA) Assay for 3-Hydroxy-3-Methylglutaryl-CoA Synthase 2 (HMGCS2) using HepaRG (AID 2283504)
Method in brief: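 qRT-PCR read-out of HMGCS2 transcript, normalised to three housekeeping genes, in HepaRG cells after 48 h chemical exposure. Eight-point curves from 100 uM, half-log dilutions, 0.5% DMSO vehicle; gain or loss fitted relative to DMSO baseline.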

HGF (gene 3082) = assay: LTEA_HepaRG_HGF: Life Technologies and Expression Analysis (LTEA) Assay for Hepatocyte Growth Facto (HGF) using HepaRG (AID 2283505)
Method in brief: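 HepaRG, 48 h dosing, 8-pt half-log series from 100 uM in 0.5% DMSO, duplicates. Readout: TaqMan qRT-PCR of HGF mRNA, housekeeping-normalized; bidirectional curve fit vs DMSO baseline.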

[10] = read-out: Insulin Like Growth Factor 1 (IGF1), IGF1 (gene 3479); assay: LTEA_HepaRG_IGF1: Life Technologies and Expression Analysis (LTEA) Assay for Insulin Like Growth Factor 1 (IGF1) using HepaRG (AID 2283506)
Method in brief: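 Differentiated HepaRG cells in serum-free induction medium, exposed 48 h in duplicate to 8 half-log concentrations up to 100 uM in 0.5% DMSO. IGF1 mRNA by Fluidigm qRT-PCR, normalised to ACTB, GAPDH and POLR2A.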

[11] = read-out: Intercellular Adhesion Molecule 1 (ICAM1), ICAM1 (gene 3383); assay: LTEA_HepaRG_ICAM1: Life Technologies and Expression Analysis (LTEA) Assay for Intercellular Adhesion Molecule 1 (ICAM1) using HepaRG (AID 2283507)
Method in brief: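 HepaRG, 48 h exposure, 8-pt half-log series from 100 uM, 0.5% DMSO vehicle, duplicates. Readout: TaqMan qRT-PCR mRNA, housekeeping-normalized (ACTB/GAPDH/POLR2A). Bidirectional curve fit vs DMSO baseline.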

[12] = read-out: Insulin-like growth factor-binding protein 1 (IGFBP1), IGFBP1 (gene 3484); assay: LTEA_HepaRG_IGFBP1: Life Technologies and Expression Analysis (LTEA) Assay for Insulin-like growth factor-binding protein 1 (IGFBP1) using HepaRG (AID 2283508)
Method in brief: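 qRT-PCR mRNA read-out (TaqMan, Fluidigm array), normalised to three housekeeping genes; HepaRG cells, 48 h exposure, 8-pt half-log series from 100 uM, 0.5% DMSO vehicle; bidirectional curve fit vs DMSO baseline.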

[13] = read-out: Interleukin 6 (IL6), IL6 (gene 3569); assay: LTEA_HepaRG_IL6: Life Technologies and Expression Analysis (LTEA) Assay for Interleukin 6 (IL6) using HepaRG (AID 2283509)
Method in brief: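 Differentiated human HepaRG cells, plated 48 h then switched to serum-free induction medium, were exposed in duplicate for 48 h to eight half-log concentrations up to 100 uM in 0.5% DMSO. IL6 mRNA measured by qRT-PCR, normalized to ACTB/GAPDH/POLR2A.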

[14] = read-out: Interleukin 6 Receptor (IL6R), IL6R (gene 3570); assay: LTEA_HepaRG_IL6R: Life Technologies and Expression Analysis (LTEA) Assay for Interleukin 6 Receptor (IL6R) using HepaRG (AID 2283510)
Method in brief: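 Differentiated HepaRG cells, plated 48 h, then exposed in duplicate for 48 h in serum-free induction medium to 8 half-log concentrations (top 100 uM, 0.5% DMSO). IL6R mRNA measured by TaqMan qRT-PCR, normalized to ACTB/GAPDH/POLR2A; bidirectional fit vs DMSO.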

[15] = read-out: Potassium channel subfamily K member 1 (KCNK1), KCNK1 (gene 3775); assay: LTEA_HepaRG_KCNK1: Life Technologies and Expression Analysis (LTEA) Assay for Potassium channel subfamily K member 1 (KCNK1) using HepaRG (AID 2283511)
Method in brief: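 Differentiated human HepaRG cells in serum-free induction medium were exposed in duplicate for 48 h to 8 half-log concentrations up to 100 uM in 0.5% DMSO. KCNK1 mRNA was measured by TaqMan qRT-PCR, normalized to ACTB, GAPDH and POLR2A, and fitted bidirectionally versus DMSO.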

[16] = read-out: Keratin 19 (KRT19), KRT19 (gene 3880); assay: LTEA_HepaRG_KRT19: Life Technologies and Expression Analysis (LTEA) Assay for Keratin 19 (KRT19) using HepaRG (AID 2283512)
Method in brief: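 HepaRG, 48 h chemical exposure, 8-pt half-log CRC from 100 uM, 0.5% DMSO vehicle, duplicates. Readout: TaqMan qRT-PCR of KRT19 mRNA, housekeeping-normalized (ACTB/GAPDH/POLR2A). Bidirectional fit vs DMSO baseline.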

[17] = read-out: JUN Transcription Factor, JUN (gene 3725); assay: LTEA_HepaRG_JUN: Life Technologies and Expression Analysis (LTEA) Assay for JUN Transcription Factor using HepaRG (AID 2283513)
Method in brief: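 HepaRG cells, 48 h post-plating, exposed 48 h in serum-free induction medium to 8-point half-log series (top 100 uM, 0.5% DMSO), duplicate; mRNA by qRT-PCR (TaqMan, Fluidigm), normalized to ACTB/GAPDH/POLR2A; bidirectional fit vs DMSO.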

Measured: outcome

Sequence of Hypoxia-inducible factor 1-alpha (Homo sapiens) (Q16665 whole entry, looked up): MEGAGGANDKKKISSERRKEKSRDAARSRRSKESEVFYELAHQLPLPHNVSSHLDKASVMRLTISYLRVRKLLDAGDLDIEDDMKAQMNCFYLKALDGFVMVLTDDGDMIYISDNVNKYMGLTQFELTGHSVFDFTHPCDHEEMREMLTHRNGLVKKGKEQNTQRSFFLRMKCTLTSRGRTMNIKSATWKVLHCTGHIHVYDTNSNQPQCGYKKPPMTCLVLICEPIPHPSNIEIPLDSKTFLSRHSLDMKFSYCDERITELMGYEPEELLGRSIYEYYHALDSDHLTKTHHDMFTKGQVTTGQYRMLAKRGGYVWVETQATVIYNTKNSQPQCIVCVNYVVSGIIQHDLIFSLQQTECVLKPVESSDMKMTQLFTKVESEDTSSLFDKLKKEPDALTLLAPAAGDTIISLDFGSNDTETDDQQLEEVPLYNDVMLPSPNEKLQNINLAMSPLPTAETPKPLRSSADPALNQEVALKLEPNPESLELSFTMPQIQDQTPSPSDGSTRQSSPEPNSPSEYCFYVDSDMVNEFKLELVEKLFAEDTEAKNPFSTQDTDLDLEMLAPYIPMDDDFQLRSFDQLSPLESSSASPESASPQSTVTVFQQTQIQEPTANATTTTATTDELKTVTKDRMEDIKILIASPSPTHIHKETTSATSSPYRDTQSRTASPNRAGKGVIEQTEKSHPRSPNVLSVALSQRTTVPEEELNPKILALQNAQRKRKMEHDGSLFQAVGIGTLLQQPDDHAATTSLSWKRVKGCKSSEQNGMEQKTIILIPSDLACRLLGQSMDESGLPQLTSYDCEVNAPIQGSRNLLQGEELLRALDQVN

c1cc[n+]2c(c1)-c1cccc[n+]1CC2
inactive: CYP3A5 (gene 1577) | [1] | [2] | [3] | [4] | [5] | [6] | [7] | [8] | [9] | HGF (gene 3082) | [10] | [11] | [12] | [13] | [14] | [15] | [16] | [17]
